# Most compounds without a hit are left out; they make up all but 11% or so of the library.
# PI5P4Ka inh: blocks human PI5P4K alpha kinase activity. 330,000 tested, 1.2% active. AID 652105. P48426. PI5P4Kalpha enzyme, ADP-Glo luminescence, 60 min; hits give low values. max response, %; active = max response of -50% or lower; inconclusive = between -30% and -50%; inactive = -30% or higher; note: value at the top dose of about 77 µM; % is set by controls: 0 for no effect and ±100 for the full control effect
#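 Human PI5P4Kalpha with substrate in 0.038 M HEPES pH 7.4, 0.28 mM EGTA, 0.1% CHAPS, 5% DMSO; reaction started with 5 microM ATP (final), 60 min at room temperature. ADP formed read by ADP-Glo luminescence.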
# JMJD2A Tudor: inhibitors of human JMJD2A Tudor domain; Potency, µM (top dose mostly 114 µM), inactives show top-dose activity change, negative = inhibition, hits mostly inhibitors; AID 504339; AlphaScreen JMJD2A-Tudor / H3K4me3 peptide binding; O75164; 390,000 tested, 4.4% active; note: potency is the fitted concentration of half-maximal effect; % is set by controls: 0 for no effect and ±100 for the full control effect; nearly all actives have a fitted effect of over 50% in size
# Target sequence (O75164 whole entry, looked up, the tested form may be a part): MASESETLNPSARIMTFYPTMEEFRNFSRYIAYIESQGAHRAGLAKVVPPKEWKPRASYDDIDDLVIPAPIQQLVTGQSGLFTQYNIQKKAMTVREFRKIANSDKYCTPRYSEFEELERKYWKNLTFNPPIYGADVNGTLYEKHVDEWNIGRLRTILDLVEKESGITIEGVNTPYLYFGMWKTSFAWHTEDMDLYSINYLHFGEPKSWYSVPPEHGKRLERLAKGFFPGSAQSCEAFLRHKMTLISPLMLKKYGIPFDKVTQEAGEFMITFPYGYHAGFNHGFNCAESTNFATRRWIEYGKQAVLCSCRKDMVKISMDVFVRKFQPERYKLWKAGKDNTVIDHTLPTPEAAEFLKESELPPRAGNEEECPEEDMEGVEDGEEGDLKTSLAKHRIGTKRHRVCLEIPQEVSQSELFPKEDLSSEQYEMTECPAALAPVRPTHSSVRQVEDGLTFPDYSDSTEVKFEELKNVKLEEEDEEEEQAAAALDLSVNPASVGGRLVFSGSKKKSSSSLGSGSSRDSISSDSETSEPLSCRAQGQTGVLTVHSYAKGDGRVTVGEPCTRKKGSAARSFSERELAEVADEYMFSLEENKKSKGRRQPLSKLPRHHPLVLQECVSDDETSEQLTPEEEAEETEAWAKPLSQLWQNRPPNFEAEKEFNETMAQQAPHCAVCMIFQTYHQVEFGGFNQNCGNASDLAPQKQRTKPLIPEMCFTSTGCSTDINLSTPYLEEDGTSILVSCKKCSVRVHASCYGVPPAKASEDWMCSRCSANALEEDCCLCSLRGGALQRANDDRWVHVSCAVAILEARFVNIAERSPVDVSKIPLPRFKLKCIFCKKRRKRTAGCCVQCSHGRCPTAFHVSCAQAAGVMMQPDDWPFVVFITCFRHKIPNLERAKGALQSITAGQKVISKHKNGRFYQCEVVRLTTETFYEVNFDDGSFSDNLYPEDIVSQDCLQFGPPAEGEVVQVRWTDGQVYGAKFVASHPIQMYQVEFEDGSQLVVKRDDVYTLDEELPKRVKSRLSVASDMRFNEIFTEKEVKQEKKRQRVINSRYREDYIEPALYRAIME
# BAZ2B block: blocks human BAZ2B; AlphaScreen BAZ2B-H3K14Ac peptide displacement; Potency, µM (doses to about 114 µM), inactives show at the top dose activity change, negative = inhibition, usual class: inhibitors; 360,000 tested, 4.4% active; note: potency is the fitted concentration of half-maximal effect; % is set by controls: 0 for no effect and ±100 for the full control effect; nearly all actives have a fitted effect of over 60% in size
#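 BAZ2B 50 nM plus b-H3(5-23)K14Ac 50 nM, PBS pH 7.4/0.01% Tween-20, 30 min RT; compound added (max 110 uM), 30 min RT; streptavidin donor/Ni-chelate acceptor beads 10 ug/mL final, 20 min dark; AlphaScreen read.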
# L3MBTL1 inh: inhibitors of human L3MBTL1; Q9Y468; AlphaScreen L3MBTL1–H3K9me1 peptide binding; Potency, µM (doses to about 57.1 µM), for inactives: at the top dose activity, negative = inhibition, actives largely listed as inhibitors; 230,000 tested, 0.66% active; AID 485360; note: potency is the fitted concentration of half-maximal effect; % is set by controls: 0 for no effect and ±100 for the full control effect; nearly all actives have a fitted effect of over 60% in size
#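 AlphaScreen proximity signal between nickel-chelate acceptor and streptavidin donor beads (final 10 ug/mL) reports binding of 50 nM L3MBTL1 to 75 nM biotin-H3 K9me1 peptide; complex incubated with compounds 30 min at room temperature; cefsulodin titration as control.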
# G9a inh: blocks human histone lysine methyltransferase G9a. Q96KQ7. G9a H3K9 monomethylation, AlphaScreen, 2 h. Potency, µM (highest dose often 102 µM), without a hit: top-dose activity, negative = inhibition, actives largely listed as inhibitors. 350,000 tested, 8.8% active; note: potency is the fitted concentration of half-maximal effect; % is set by controls: 0 for no effect and ±100 for the full control effect; nearly all actives have a fitted effect of over 75% in size
#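 AlphaScreen detection with an anti-monomethyl H3K9 antibody quantified product after a 2 h room-temperature reaction containing 500 nM biotinylated H3K9 peptide, 20 µM SAM and 20 nM enzyme, which had been preincubated 15 min with compound.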
# HP1b binding inh: blocks HP1-beta chromodomain binding to methylated histone tails; AlphaScreen HP1-beta / biotin-H3K9me3 peptide binding; Potency, µM (titrated, usually from 114 µM), for inactives: at the highest dose activity change, negative = inhibition, hits mostly inhibitors; 390,000 tested, 0.56% active; note: potency is the fitted concentration of half-maximal effect; nearly all actives have a fitted effect of over 70% in size
#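 HP1-beta protein (50 nM final) preincubated 30 min at room temperature with biotinylated H3(1-18)K9me3 peptide (50 nM) in PBS pH 7.4, 0.01% Tween-20, then compound added for 30 min. AlphaScreen streptavidin donor/nickel chelate acceptor beads (10 ug/mL final), 30 min dark, luminescence read.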
# * marks the source's active call; other numbers are inactive results; ? = inconclusive; / = no result given; ! = not confirmed by another sample; [ ] = dose if it differs, or a comment. Unless noted, calls come from the whole dose curve; as a rule, active = well fitted inhibition curve with a large enough effect; inconclusive = small, poorly fitted or top-dose-only effect; inactive = no such curve, though single readings can be large or run the other way.
SMILES,PI5P4Ka inh,JMJD2A Tudor,BAZ2B block,L3MBTL1 inh,G9a inh,HP1b binding inh
O=C(COC(=O)CCc1nc2ccccc2c(=O)[nH]1)NC(=O)NC1CCCC1,0.4,-30.9%,-0.5%,-3.9%,10µM*,33.4%
NCCc1cnc[nH]1,-0.5,-20.7%,?,-12.1%,8.44µM*!,32.0%
CC(=O)Nc1ccc(S(=O)(=O)Nc2ccc(Nc3ccccc3)cc2)cc1,-8.8,?,-36.7%,/,39.8µM*,?
CCOC(=O)Cc1ccc(NCc2ccc(Cl)cc2)cc1,9.5,?,?,/,50.1µM*,9.0%
O=C(Nc1cccc(F)c1)N1CC2(CCN(C(=O)c3ccco3)CC2)C1,/,/,/,/,0.7%[12.7 µM],/
COC(=O)C1Cc2c([nH]c3ccccc23)C2(CCN(Cc3ccccc3)CC2)N1 (configuration not stated),6.0,?,?,/,44.7µM*,-14.8%
COc1ccc(/C=C2\CCc3ccccc3C2=O)cc1O,-4.9,?,?,/,79.4µM*,-14.4%
Cc1cccc(NC(=O)C2CCN(c3nc4ccccc4[nH]3)CC2)c1C,/,-14.0%,1.8%,/,5.0%[59 µM],19.1%[57 µM]
N#Cc1ccc[n+](CC(=O)c2ccc(Cl)cc2)c1,2.3,-17.0%,-31.5%,/,79.4µM*,36.1%
CCN(CC)S(=O)(=O)c1ccc2c(c1)nc(CN(C)C(=O)Nc1ccc(F)cc1)n2C,/,-4.3%,-5.0%,/,?,34.7%
CCOc1ccc2[nH]c3ncccc3c(=O)c2c1,-0.4,-2.1%,-1.1%,/,6.5%,22.3%
Cc1ccc2ncc3c(-c4ccccc4)nn(CC(=O)NC4CCCCC4)c3c2c1,/,-9.3%,-7.9%,/,10.5%[59 µM],11.4%
O=C(N/N=C1\CCCc2c1[nH]c1ccc(Cl)cc21)c1ccncc1,-8.7,-15.4%,-10.0%,1.2%,6.1%[59 µM],36.1%
CNC(=O)c1ccc2nc(-c3cccc(C)c3)c(-c3cccc(C)c3)nc2c1,/,-20.8%[57.1 µM],/,/,/,4.6%[57 µM]
Cc1cc2c(s1)c1cnn(Cc3ccc(F)c(C)c3)c(=O)c1n2C,/,-8.9%,/,/,/,/
S=c1[nH]nc(-c2ccc3ccccc3n2)o1,?,-32.8%,6.1%,/,8.91µM*,68.7%
COc1cccc(Nc2ncc3nc(-c4cn(C)c5ccccc45)c(=O)n(CCC#N)c3n2)c1,/,/,/,/,4.1%[0.501 µM],/
Cc1cc(C)n(-c2nnc(NC(C)(C)C)nn2)n1,0.9,-8.6%,-9.6%,-4.0%,-16.4%,3.5%
CN(Cc1cccnc1)C(=O)CC1C(=O)NCCN1CC(c1ccccc1)c1ccccc1 (configuration not stated),0.0,-11.7%,-38.4%,-10.5%,-38.6%,24.5%
CCNC(=O)c1nc[nH]c1C(=O)NCC,-10.4,39.8µM*,-6.3%,0.6%,-18.4%[59 µM],0.4%
COC(=O)c1c(NC(=O)Cc2cccs2)sc2c1CCC(C)C2 (configuration not stated),/,-11.0%,-4.5%,-1.1%,?,-11.3%
CCOc1ccc(OC(=O)c2cn(-c3cccc(OC)c3)c(=O)c3ccccc23)cc1,/,-10.6%,0.6%,/,0.8%[59 µM],32.5%[57 µM]
COc1ccc(-c2coc3cc(OC(C)=O)ccc3c2=S)cc1,?,44.7µM*,/,/,/,?
C=CCn1c(-c2c[nH]c3ccccc23)n[nH]c1=S,-17.3,6.31µM*,-0.1%,0.6%,3.98µM*,13.9%
O=C(CC(c1ccco1)C1CCCCC1=O)c1ccco1 (configuration not stated),0.3,-25.7%,?,-9.5%,56.2µM*,26.1%
Cc1cccc(-c2n[nH]c(=S)n2-c2ccccc2)c1[N+](=O)[O-],-7.5,35.5µM*,4.7%,8.9%,2.24µM*,23.4%
COc1ccc(C2=Nn3c(nnc3-c3ccc(OC)c(OC)c3)SC2)cc1,/,-20.7%,/,/,/,/
Cc1ccc(S(=O)(=O)NN2C(=O)/C(=C/c3cccnc3)SC2=S)cc1,-29.8,-11.2%,-26.7%,/,-2.6%,34.6%

# Screening data as filed in PubChem.
